Data taken from PubChem BioAssay.
“And” between values parts separate entries of the source, which are not always exact repeats. Equal entries are not always repeated. Inconclusive results are not listed. The source made the active and inactive calls. Unless noted, no rule for the calls is given here.

Assays:
[1] = stimulators of insulin release from INS-1E, primary screen, cell-based, 5 mM glucose, NPC library (AID 1117329;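 active = compound raises insulin release from rat beta cells at 5 mM glucose, no numeric limit stated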); conditions: rat INS-1E insulin secretion, at 10 µM, stronger effect = higher value
[2] = growth inhibition of GSK3B-pretreated HCT116 cells – cell-based, CellTiter-Glo, 0.2 to 20 µM (AID 1117336;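 active = compounds lowering colon cancer cell viability after pretreatment blocking the GSK3B kinase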); conditions: HCT116 viability after GSK3B inhibitor, at 20 µM, stronger effect = higher value
[3] = inhibition of endothelial tube formation, primary screen, imaging, VEGF stimulated, CD31 staining, tube area, NPC library (AID 1117340;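 active = compound that reduces growth-factor-driven endothelial tube area in a mixed cell culture, no cutoff stated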); conditions: VEGF-stimulated ADSC/ECFC co-culture, at 10 µM, stronger effect = higher value
[4] = glucagon-like peptide 1 release enhancers, primary assay, NCI-H716 cell line, NPC library (AID 1117341;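 active = compound raises GLP1 secretion from the human gut endocrine cells, with no numeric limit stated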); conditions: NCI-H716 cells, at 10 µM, stronger effect = higher value
[5] = HCT116 colon cancer cell growth inhibition, primary screen, CellTiter-Glo luminescence, NPC library (AID 1117342;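 active = compounds that lower survival of HCT116 colon cancer cells in the luminescence readout, no numeric limit stated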); conditions: at 20 µM (top of the series)
[6] = CellTiter-Glo luminescent readout of SW480 viability loss, NPC library primary (AID 1117343;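 active = compounds that lower viability of the colon cancer cells in the luminescence readout, with no numeric limit stated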); conditions: CellTiter-Glo luminescence; at 20 µM (top of the series)
[7] = decreased DLD-1 cellular survival, CellTiter-Glo luminescent readout, NPC compound collection, primary HTS (AID 1117346;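 active = compounds that lower survival of DLD-1 colon cancer cells in the luminescence readout, no cutoff given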); conditions: DLD-1 viability, CellTiter-Glo luminescence; at 20 µM (top of the series)
[8] = modulation of C. elegans fzo-1 (AID 1259413);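 also: fzo-1 mutant C. elegans worms in liquid wells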; conditions: C. elegans fzo-1 modulator screen, mean read-out; stronger effect = higher value
[9] = differential killing of epithelial or mesenchymal cells, primary screen, imaging, PC-3E GFP, TEM4-18 mCherry, co-culture (AID 1345086;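 active = compounds killing one labelled cell type while sparing the other, by normalised counts and ratio limits, not self-fluorescent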;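 as to all read-outs here: cells exposed to compound for 72 h before imaging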;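 as to red/green cell ratio (normalised): normalised mesenchymal count divided by normalised epithelial count so high means epithelial killing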); conditions: imaging cell counts, at 1 µM; for red/green cell ratio (normalised): actives lie on both sides, counts scaled to control wells, 1 = unselective
[10] = growth inhibition of DIPG glioma cells, dose response, cell-based, SU-DIPG-XVII, MIPE5.0, CellTiter-Glo, qHTS (AID 1347060; cut-off not given, nearly all actives have AC50 up to about 26 µM); conditions: SU-DIPG-XVII viability, CellTiter-Glo ATP luminescence
[11] = growth inhibition of DIPG glioma cells, dose response, cell-based, SU-DIPG-XIII, MIPE4.0, CellTiter-Glo, qHTS (AID 1347061; cut-off not given, nearly all actives have AC50 up to about 37 µM;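 also: cells exposed to compound for 48 hours before readout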); conditions: SU-DIPG-XIII viability, CellTiter-Glo ATP luminescence
[12] = growth inhibition of DIPG glioma cells, dose response, cell-based, JHH-DIPG-1, MIPE4.0, CellTiter-Glo, qHTS (AID 1347062; cut-off not given, nearly all actives have AC50 up to about 27 µM;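 as to AC50: cells exposed to compound for two days before readout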); conditions: JHH-DIPG-1 viability, CellTiter-Glo ATP luminescence
[13] = growth inhibition of DIPG glioma cells, dose response, cell-based, SU-DIPG-IV, MIPE4.0, CellTiter-Glo, qHTS (AID 1347063; cut-off not given, nearly all actives have AC50 up to about 30 µM;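 also: compound exposure lasted 48 hours before the viability readout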); conditions: SU-DIPG-IV viability, CellTiter-Glo ATP luminescence
[14] = test system: Aerobactin synthetase IucA (Klebsiella pneumoniae); experiment: IucA aerobactin synthetase inhibitors, biochemical, Tocris library, absorbance (AID 1345561); conditions: purified IucA enzyme assay, absorbance (OD) read-out; stronger effect = lower value;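 tested at 8 µM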;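 also: 100% = enzyme without compound and 0% = no enzyme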
[15] = growth inhibition of DIPG glioma cells, dose response, cell-based, SU-DIPG-XIII, MIPE5.0, CellTiter-Glo, qHTS (AID 1347064; cut-off not given, nearly all actives have AC50 up to about 23 µM); conditions: SU-DIPG-XIII viability, CellTiter-Glo ATP luminescence
[16] = measured here: epithelial PC-3E GFP cell survival
[17] = measured here: mesenchymal TEM4-18 mCherry cell survival

| Structure (SMILES) | insulin secretion stimulation [1] | viability decrease [2] | tube area decrease [3] | GLP1 secretion stimulation [4] | inhibition of viability [5] | viability decrease (inhibition) [6] | viability decrease (inhibition) [7] | mean signal [8] | red/green cell ratio (normalised) [9] | normalised cell number [9, 16] | normalised cell number [9, 17] | outcome [10] | outcome [11] | outcome [12] | outcome [13] | remaining activity [14] | AC50 [11] | AC50 [12] | AC50 [13] | outcome [15] |
| --- | --- | --- | --- | --- | --- | --- | --- | --- | --- | --- | --- | --- | --- | --- | --- | --- | --- | --- | --- | --- |
| CC(C)(C#N)c1cc(Cn2cncn2)cc(C(C)(C)C#N)c1 | 2.3% (inactive) | -0.4% (inactive) | -11.4% (inactive) | 2.1% (inactive) | -5.9% (inactive) | 45.5% (inactive) | 0.55% (inactive) | 266 (inactive) | 1.37 (inactive) | 0.74 | 1.02 | inactive | inactive | inactive | – | – | – | – | – | – |
| COc1ccc(CC2c3cc(OC)c(OC)cc3CC[N+]2(C)CCC(=O)OCCCCCOC(=O)CC[N+]2(C)CCc3cc(OC)c(OC)cc3C2Cc2ccc(OC)c(OC)c2)cc1OC (centres undefined) | 13.1% (inactive) | 65.7% (active) | 44.4% (active) | -3% (inactive) | 6.9% (inactive) | 81.7% (active) | 51.9% (active) | 250 (inactive) | 0.8 (inactive) | 1.18 | 0.94 | inactive | inactive | inactive | inactive | – | – | – | – | – |
| CC(Cc1ccccc1)(NC(=O)CN)c1ccccc1 (centres undefined) | 2.2% (inactive) | -5.9% (inactive) | -10.6% (inactive) | 0.5% (inactive) | 13.7% (inactive) | 17.1% (inactive) | 19.6% (inactive) | 268 (inactive) | – | – | – | – | – | – | – | 116% (inactive) | – | – | – | – |
| CC(=O)Oc1ccccc1C(=O)Nc1ncc([N+](=O)[O-])s1 | -1.8% (inactive) | 106% (active) | 110% (active) | 2.9% (inactive) | 107% (active) | 120% (active) | 95.2% (active) | 256 (inactive) | 0.75 (inactive) | 1.31 | 0.98 | – | – | – | – | – | 27 µM (active) | 38.2 µM (active) | 34 µM (active) | – |
| COc1ccccc1OCC(O)CN1CCN(CC(=O)Nc2c(C)cccc2C)CC1 (centres undefined) | 0.8% (inactive) | -14.5% (inactive) | 0.2% (inactive) | 2.2% (inactive) | 9.23% (inactive) | -16.2% (inactive) | -14.6% (inactive) | 263 (inactive) | 0.78 (inactive) | 1.24 | 0.96 | inactive | inactive | inactive | inactive | – | – | – | – | inactive |
| NS(=O)(=O)c1cc(C(=O)O)c(NCc2ccco2)cc1Cl | -2% (inactive) | -10.1% (inactive) | 13% (inactive) | 0.9% (inactive) | -10.4% (inactive) | -18% (inactive) | -1.6% (inactive) | 263 (inactive) | 1.08 (inactive) | 1.05 | 1.14 | – | inactive | – | – | – | – | – | – | – |
| Cc1nc2n(c(=O)c1CCN1CCC(c3noc4cc(F)ccc34)CC1)CCCC2 | 2.5% (inactive) | 5.9% (inactive) | 24.9% (inactive) | 2.3% (inactive) | 24.2% (inactive) | 41.5% (inactive) | 10.7% (inactive) | 241 (inactive) | 0.98 (inactive) | 1.02 | 1 | – | inactive | – | inactive | – | – | – | – | – |
| Cc1cnc(NC(=O)C2=C(O)c3ccccc3S(=O)(=O)N2C)s1 | -1% (inactive) | -14.6% (inactive) | -8.1% (inactive) | -2.4% (inactive) | 19.1% (inactive) | 23.9% (inactive) | 4.7% (active) | 257 (inactive) | 0.91 (inactive) | 1.16 | 1.05 | inactive | – | inactive | inactive | – | – | – | – | inactive |
| Brc1c(NC2=NCCN2)ccc2nccnc12 | 0.4% (inactive) | 27% (inactive) | -5.2% (inactive) | -3.1% (inactive) | 15.1% (inactive) | 7.7% (inactive) | -3.7% (inactive) | 249 (inactive) | – | – | – | – | – | – | – | 80.2% (inactive) and 100% (inactive) | – | – | – | – |
| CCOC(=O)[C@H](CCc1ccccc1)N[C@@H](C)C(=O)N1[C@H](C(=O)O)C[C@@H]2CCC[C@@H]21 | 1.25% (inactive) | 13.8% (inactive) | -11% (inactive) | 2.1% (inactive) | 6.1% (inactive) | -19% (inactive) | -0.3% (inactive) | 226 (inactive) | 0.83 (inactive) | 1.1 | 0.91 | – | – | – | – | – | 8.33 µM (active) | 16.6 µM (active) | 5.9 µM (active) | inactive |
| Cc1ccnc2c1NC(=O)c1cccnc1N2C1CC1 | -1.6% (inactive) | -14.3% (inactive) | -6.9% (inactive) | -2% (inactive) | 6.5% (inactive) | -13.1% (inactive) | 13.6% (inactive) | 208 (inactive) | 0.79 (inactive) | 1.34 | 1.05 | – | – | – | – | – | – | – | 16.6 µM (active) | – |
| N#Cc1ccc(C(c2ccc(C#N)cc2)n2cncn2)cc1 | 0.6% (inactive) | -9.1% (inactive) | -17.6% (inactive) | -2.1% (inactive) | 9.8% (inactive) | -2.1% (inactive) | -3.3% (inactive) | 236 (inactive) | 1.05 (inactive) | 1.21 | 1.28 | inactive | – | inactive | – | – | – | – | – | inactive |
| CN1[C@@H]2CC[C@H]1CC(OC(=O)c1c[nH]c3ccccc13)C2 (some centres undefined) | 13.7% (inactive) | 24.6% (inactive) | 16.9% (inactive) | -0.1% (inactive) | 57.8% (active) | 51.8% (active) | 43.6% (inactive) | 271 (inactive) | – | – | – | – | – | inactive | inactive | 107% (inactive) | – | – | – | – |
